Data from PubChem BioAssay (Tox21).
Inconclusive results are not listed. Unmarked numbers belong to inactive results. The call rests on the fitted dose curve; in most records, active means well fitted activation curve with a large enough effect in the signal ratio in the repeat runs (not every such curve was filed as active); inconclusive means weak or mixed curves, or effect the other way; inactive means flat fitted curve, though single readings scatter; the % refers to the signal ratio.

Assay: qHTS assay to identify small molecule agonists of the endoplasmic reticulum stress response signaling pathway (AID 1159516)
Conditions: ESRE-bla HeLa, ER stress beta-lactamase reporter, 5 h; series mostly up to 61 µM; activation: at the top concentration
Description: National Center for Advancing Translational Sciences [NCATS]
NIH Chemical Genomics Center [NCGC]
U.S. Environmental Protection Agency [EPA]
National Institutes of Environmental Health Sciences [NIEHS]
National Toxicology Program [NTP]
U.S. Food and Drug Administration [FDA]
Endoplasmic Reticulum (ER) plays an important role in cellular signaling, protein folding/maturation, stress response, lipid biosynthesis, calcium storage and release etc. Under stress conditions, proteins in ER misfold or unfold, and leading to the expression of ER stress responsive genes. ER stress has been associated with a variety of pathophysiological conditions such as cancer, inflammation, neurodegenerative diseases, diabetes, ischemic heart disease etc. To identify the compounds that induce ER stress response, an ER stress reporter cell line, CellSensor ESRE-bla HeLa (Life Technologies, Carlsbad, CA) containing a beta-lactamase reporter gene under control of the Endoplasmic reticulum Stress Response Element (ESRE) was used to screen Tox21 10K compound library.
Tox21 Assay Protocol Summary:
ESRE-bla HeLa cells were dispensed at 1,500 cells/6 uL of assay medium per well into black wall/clear-bottom 1536-well plates using a Multidrop Combi (ThermoFisher Scientific, Waltham, MA) dispenser. After the assay plates were incubated at 37 C and 5% CO2 for an overnight, 23 nL of compounds dissolved in DMSO, positive controls or DMSO only was transferred to the assay plate by a Pintool station (Kalypsys, San Diego, CA). The assay plates were incubated at 37 C and 5% CO2 for 5 hr. One uL of LiveBLAzer B/G FRET substrate (Life Technologies) was added using a Flying Reagent Dispenser (Aurora Discovery, San Diego, CA) and the plates were incubated at room temperature for 2 hr. Fluorescence intensity (405 nm excitation, 460 nm and 530 nm emissions) was measured using an Envision plate reader (PerkinElmer, Shelton, CT).
On the % scale 0 is the no-effect control and ±100 the full control effect.

SMILES | activation
Cc1[nH]cnc1-c1ccc(Cl)cc1 | -0.065%
CCCCCCCCCCl | -4.65% [at 78.8 µM]
CN(C)C(=O)CNC(=O)Cc1ccccc1 | -0.191%
N#Cc1ccc(C(=O)O)cc1 | -0.51%
COCCOCCOCCOCCOCCO | -2.55%
CC(N)C(=O)OC(C)(C)Cc1ccc(Cl)cc1 (stereo not given) | 2.55%
CC(=O)Nc1ccc(S(=O)(=O)Cl)cc1 | -0.616%
Cc1cccc2nccnc12 | -1.04%
CC(C)=O | 0.0925%
NCCS | -0.435%
N[C@@H](CCC(=O)N[C@@H](CS)C(=O)NCC(=O)O)C(=O)O | 2.55% [at 28.5 µM]
c1ccc2c(c1)ccc1c3ccccc3ccc21 | 4.69%
NC(CO)C(=O)NNCc1ccc(O)c(O)c1O (stereo not given) | 0.0783%
COc1cc(C(=S)N2CCOCC2)cc(OC)c1OC | 0.0263%
O=C(OCc1ccccc1)C(=O)OCc1ccccc1 | -0.648%
Cc1nc2n(c(=O)c1CCN1CCC(c3noc4cc(F)ccc34)CC1)CCC[C@H]2O | 0.82% [at 28.5 µM]
Cc1cc(Cl)c(C)cc1Cl | 0.147%
CCOC(=O)c1ncn2c1CN(C)C(=O)c1cc(F)ccc1-2 | 2.67%
COC(=O)c1ccccc1C(=O)c1ccc(OCCN2CCCCC2)cc1 | 1.5%
C=CCCCCCCCCCCCC | 2.83%

SMILES | activation
COCCc1ccc(OCC2CO2)cc1 (stereo not given) | -1.34%
C=C(C)C(=O)OCCNC(C)(C)C | -0.138%
COc1cc2c(cc1OC)C(=O)CC2 | -0.105%
COc1cc(N)ccc1C | -3.23%
CC(C)C[C@H](NC(=O)CNC(=O)[C@H](Cc1ccc(O)cc1)NC(=O)[C@H](CO)NC(=O)[C@H](Cc1c[nH]c2ccccc12)NC(=O)[C@H](Cc1cnc[nH]1)NC(=O)[C@@H]1CCC(=O)N1)C(=O)N[C@@H](CCCN=C(N)N)C(=O)N1CCC[C@H]1C(=O)NCC(N)=O (stereo in doubt) | 0.023%
CCC(C)(CCC(C)C)C(=O)O (stereo not given) | 0.744%
C[C@@H](O)[C@H]1C(=O)N2C(C(=O)O)=C(SCCN=CN)C[C@H]12 | -3.46%
Cc1ccc2c(c1)OCC(=O)CO2 | 1.87%
CN(C)c1ccc(C=O)cc1 | -0.411%
CCCCCCOc1ccccc1C(N)=O | -2.4%
COc1ccc(Br)c(C)c1 | -2.44% [at 78.8 µM]
O=C(O)C(=O)Cc1ccccc1 | 6.93%
C#CC(C)N(C)C(=O)Nc1ccc(Cl)cc1 (stereo not given) | -1.72%
CCCCCCCCCCCCCC | 2.17%
Cc1ccc(S(=O)(=O)O)c(C)c1 | -3.56%
CCOc1cc([N+](=O)[O-])c(OCC)cc1N1CCOCC1 | 2.07%
CC(C)N(c1ccccc1)C(C)C | 0.16%
O=C1CC(c2ccc(Cl)cc2)CC(=O)N1 | -0.921%
CCCCCCCCC(=O)Cl | -0.981% [at 78.8 µM]
CCCCNC1CC(C)(C)NC(C)(C)C1 | -1.91%
